Assay results from ChEMBL document CHEMBL4513216, “Probing the Open Global Health Chemical Diversity Library for Multistage-Active Starting Points for Next-Generation Antimalarials” (ACS Infect Dis, 2020).
Screen size: about 68,000 compounds; about 2,700 (4%) showed an effect of 50% or more. This is one part of a sample in which strong results are shown more often than they occur.

These compounds were tested on Plasmodium berghei (assay: Screen against P. berghei liver stage (PbLuc), transformed with Luciferase, at 2uM). Conditions: tested at 2 uM.
Format: functional, HepG2
Work on `Cc1nc(CNC(=O)Nc2cc(F)ccc2N2CCN(C)CC2)no1` yielded an INHIBITION of 29.53%.
Work on `Cn1cnc(S(=O)(=O)NCCN2CCCCCC2=O)c1Cl` yielded an INHIBITION of 3.86%.
For `Cc1noc([C@H]2COC[C@H]3CN(C(=O)Cc4ccc(F)cc4)C[C@H]32)n1`, the INHIBITION was 11.08%.
Work on `N#CCCNC(=O)CSc1cc(F)ccc1F` yielded an INHIBITION of 51.83%.
`CC(C)N(C)Cc1cn2c(n1)CN(C(=O)Cc1ccccc1)CC2` showed an INHIBITION of -47.56%.
With `CCc1c(C(=O)O)nnn1-c1ccc(C)cc1C` the INHIBITION was -54.75%.
For `Cc1nn(C)c(C)c1C1CCCN1C(=O)c1ccc(C(N)=O)cn1` (stereo not given), the INHIBITION was -27.71%.
With `CCc1ccccc1CN1CC[C@@H](NC(=O)c2cccnc2)[C@H](O)C1` the INHIBITION was -44.59%.
In the case of `Cc1nc(C)n(CC(C)C(=O)N2CCC(NS(C)(=O)=O)CC2)n1` (stereo not given), the INHIBITION is reported as 5.85%.
For `Cc1occc1C(=O)N1CCc2ncnc(-c3cnn(C)c3)c2CC1`, the INHIBITION was 23.27%.
`Cc1cc(C)n(C2CN(CC(O)c3ccc(F)cc3)C2)n1` (stereo not given) was tested, and the INHIBITION was -26.11%.
Compound `CSc1ccc(NCC(=O)NCC(=O)N2CCCC2)cc1F` has an INHIBITION of -30.18%.
With `Cc1ccc(N2CCC(c3cc(Cc4ccccc4)n[nH]3)CC2)nn1` the INHIBITION was -45.89%.
`c1ccc2oc(N3CCCC4(CCOC4)C3)nc2c1` (stereo not given) gave an INHIBITION of -14.46%.
Compound `CCN(CC)CCNC(=O)c1nn(CC)cc1Cl` has an INHIBITION of 54.07%.
Work on `CCn1c(CC2CCN(C(=O)c3cc(C(C)C)n[nH]3)CC2)n[nH]c1=O` yielded an INHIBITION of 3.06%.
For `Cn1cc(C(=O)N2CCSc3ccccc32)ccc1=O`, the INHIBITION was 50.05%.
For `OCc1csc(N2CCCN(Cc3ccc(F)cc3)CC2)n1`, the INHIBITION was 36.28%.
`O=C1[C@@H]2CCN(Cc3ccncc3)C[C@@H]2OCCN1c1ccccc1` was tested, and the INHIBITION was 2.71%.
`CC(C)c1nnc2n1CCN(Cc1csc(-c3cnn(C)c3)n1)C2` showed an INHIBITION of 47.25%.
`COCCc1ncc(CN2C[C@@H](C(=O)O)[C@H](C(C)C)C2)cn1` gave an INHIBITION of -59.6%.
`CN(C)CCOc1ccc(N(C)S(=O)(=O)c2cnn(C)c2)cc1` was tested, and the INHIBITION was 57.68%.
Work on `CCN1CCC2(CCC1=O)CN(c1cnc3ccccc3n1)CCN2C` (stereo not given) yielded an INHIBITION of -40.52%.
For `CCn1ncc(S(=O)(=O)NC(C)c2cc(OC)ccc2OC)c1C` (stereo not given), the INHIBITION was 0.08%.
With `Cc1cc(C(=O)NCCCn2nccc2C2CC2)c(=O)[nH]c1C` the INHIBITION was 49.45%.
In the case of `COc1ccc(Cl)cc1C(=O)NCC1CCN(C(=O)c2ccoc2)CC1`, the INHIBITION is reported as 17.33%.
With `CC(O)CNC(=O)NCc1cccnc1OC1CCCC1` (stereo not given) the INHIBITION was 59.73%.
`CSCCC(=O)N1CCN(CC(C)O)CC1` (stereo not given) showed an INHIBITION of 52.3%.
`CCN1C[C@H]2[C@@H](C1)N(c1ncc(F)cn1)CC[C@H]2OC` was tested, and the INHIBITION was 12.29%.
`NC(=O)c1cccc2nc([C@H]3CCN(Cc4ccccn4)C3)[nH]c12` gave an INHIBITION of 50.72%.
`CCN(CC)CCN1CCO[C@H]2[C@@H](OCc3ccccn3)CC[C@@H]21` gave an INHIBITION of -31.4%.
Work on `CN(C)C(=O)Cc1ccccc1NCc1noc(-c2ccccc2)n1` yielded an INHIBITION of 22.19%.
Work on `Cc1cc(C)n(-c2nc(C(=O)NCCN3CCC(C)CC3)cs2)n1` yielded an INHIBITION of -39.93%.
For `Cc1ccccc1[C@@H]1CN(Cc2nc3ncccn3n2)C[C@H]1C(=O)O`, the INHIBITION was -18.59%.
`CN1CCN(C=C2N=C(c3cc(-c4ccc(F)cc4)n[nH]3)ON2)CC1` was tested, and the INHIBITION was 22.39%.
`Cn1c(N)nnc1SCc1c(F)cccc1Br` was tested, and the INHIBITION was -3.53%.
Work on `Cc1csc(C(Cc2ccsc2)NC(=O)CN(C)Cc2cccnc2)n1` (stereo not given) yielded an INHIBITION of 55.29%.
With `Cc1c(C(C)NC2CCCC2)cnn1-c1ccc(F)cc1F` (stereo not given) the INHIBITION was 12.43%.
Compound `COc1cccc(S(=O)(=O)N2CCCc3c(OC)nn(C)c3C2)c1` has an INHIBITION of 39.57%.
`CCN1CCCC1CNCc1cc2cc(OC)ccc2[nH]c1=O` (stereo not given) was tested, and the INHIBITION was 42.49%.
For `COCc1ccc(C(=O)N2CCOCC2c2ccc(C)o2)cc1` (stereo not given), the INHIBITION was 62.13%.
For `Cc1ccc(OCC(=O)N2CCOCC(O)(CN3CCCC3)C2)cc1C` (stereo not given), the INHIBITION was 5.47%.
Work on `CC(C)=CCCC(C)CN1CCC(n2cc(C(C)(C)O)nn2)CC1` (stereo not given) yielded an INHIBITION of 15.27%.
`Cc1ccc(-n2nnc(C(=O)O)c2C)c(C)c1` showed an INHIBITION of -2.64%.
For `COc1ccc(C(C(=O)O)N2CCC(O)(c3cccnc3)CC2)cc1F` (stereo not given), the INHIBITION was -38.97%.
`CC(=O)N1CC2(CCN(C(=O)c3cccc4[nH]ccc34)CC2)C1` showed an INHIBITION of 3%.
`O=C1NCCN(CC2CCCCC2)C1CC(=O)N1CCc2n[nH]cc2C1` (stereo not given) gave an INHIBITION of 5.17%.
In the case of `c1c(CN2CCCCC2)nc2n1CCN(CC1CC1)C2`, the INHIBITION is reported as 7.13%.
`CCC(NC(=O)NCc1nncn1CC)c1ccc(OC)cc1` (stereo not given) was tested, and the INHIBITION was -53.08%.
`CN(C)C(=O)c1cn[nH]c1C1(C)CCCN(Cc2ccccn2)C1` (stereo not given) was tested, and the INHIBITION was 70.33%.
